Test results as given in PubChem BioAssay (NCI).
The panel holds about 79,000 compounds, 15% with a hit somewhere; the sample as a whole holds those more often. The source made the active and inactive calls. Rule as the data show it: active = growth inhibition above about 70%; inactive = the rest.

Columns and labels:
[1] = NCI Yeast Anticancer Drug Screen. Data for the rad50 strain (AID 155);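 also: 0% = growth of vehicle-only cultures of the same strain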; conditions: S. cerevisiae rad50 strain growth inhibition; at 50.0 µM; active compounds read high
In short: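 Genetically altered yeast (DNA repair pathway); compound treatment; growth inhibition vs vehicle ctrl.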

[2] = NCI Yeast Anticancer Drug Screen. Data for the mec2-1 strain (AID 157); conditions: S. cerevisiae mec2-1 strain, at 50.0 µM, active compounds read high
In short: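 mec2-1 yeast strain, carrying an alteration in DNA damage repair or cell cycle control, was exposed to compounds; growth inhibition was measured relative to vehicle-treated controls.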

[3] = NCI Yeast Anticancer Drug Screen. Data for the sgs1 mgt1 strain (AID 161);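 also: 0% = growth of cultures given vehicle only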; conditions: S. cerevisiae sgs1 mgt1 strain, at 50.0 µM, active compounds read high
In short: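 Growth of a repair-deficient yeast mutant was monitored after compound treatment and expressed as inhibition relative to vehicle-treated cultures.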

[4] = NCI Yeast Anticancer Drug Screen. Data for the cln2 rad14 strain (AID 165);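 also: 0% = growth equal to vehicle treated cultures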; conditions: S. cerevisiae cln2 rad14 strain, at 50.0 µM, active compounds read high
In short: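 Yeast carrying cln2 and rad14 alterations (cell cycle control and DNA damage repair) were exposed to compounds. Growth inhibition was measured against vehicle-treated controls.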

[5] = NCI Yeast Anticancer Drug Screen. Data for the bub3 strain (AID 167); conditions: S. cerevisiae bub3 mutant strain, at 50.0 µM, active compounds read high
In short: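 Yeast carrying a defined mutation is treated with each compound, and growth is compared with that of vehicle-exposed cells to give inhibition.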

[6] = NCI Yeast Anticancer Drug Screen. Data for the mlh1 rad18 strain (AID 175); conditions: S. cerevisiae mlh1 rad18 strain growth inhibition; at 50.0 µM; active compounds read high
In short: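 Growth inhibition of the yeast strain was measured after compound exposure and expressed relative to vehicle-treated controls. The strain carries defined defects in DNA damage repair.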

Measured: growth inhibition

CCCCn1cc(C(=O)O)c(=O)c2c3sccc3ccc21
inactive: [1] -24.1% | [2] -35.8% | [3] -8.95% | [4] -5.15% | [5] -9.5% | [6] -26.1%

c1ccc(-c2nc3ccccc3nc2SCc2cccnc2)cc1
inactive: [1] 14.4% | [2] -18.1% | [3] -19.7% | [4] -18.2% | [5] -30.8% | [6] -9.8%

C=CCn1c(=S)sc2c(C(=O)OCC)c3c(C)cc(C)cn3c2c1=O
inactive: [1] -18.1% | [2] -56.5% | [3] -60% | [4] -5% | [5] -34.7% | [6] -37.9%

O=c1[nH]c(=O)c2ncn(-c3ccc([N+](=O)[O-])cn3)c2[nH]1
inactive: [1] 20.8% | [2] 7.3% | [3] 9.95% | [4] 5.4% | [5] 8.6% | [6] -27.6%

CC1=[N+]([O-])c2ccccc2C(=O)C1=O
inactive: [1] 35.3% | [2] 12.3% | [3] 35.3% | [4] 33.6% | [5] 41.1% | [6] 27.1%

CC(=O)CC(=O)N1C(C)CCCC1C (configuration not stated)
inactive: [1] -12.3% | [2] -36.7% | [3] -7.55% | [4] -0.4% | [5] -18.1% | [6] -18.7%

COC(=O)c1cc(Cl)ccc1NC(=O)C1CCCCC1
inactive: [1] 4.75% | [2] 15.8% | [3] 23% | [4] 27.8% | [5] 15.2% | [6] 36%

CCO/C(C)=N/n1c(C)nc2[nH]ncc2c1=O
inactive: [1] 1.55% | [2] -10.8% | [3] 5.55% | [4] -6.45% | [5] 11.7% | [6] 17.9%

CC(C)C1C(O)C23CCC4C(C)(CO)CCCC4(C)C2CC13 (configuration not stated)
inactive: [1] -7.15% | [2] -6.85% | [3] -22.6% | [4] -15.4% | [5] -24.1% | [6] -8.75%

CC(C)(C)C1CCC(C(=O)c2ccccc2)CC1 (configuration not stated)
inactive: [1] -7.75% | [2] -4.05% | [3] -0.75% | [4] -45.3% | [5] -28.6% | [6] 1.7%

CCOC(=O)c1cc(C=O)nc2c(Cl)cc(Cl)cc12
inactive: [1] 18.7% | [2] 6.25% | [3] 22.4% | [4] 5.9% | [5] 3.8% | [6] 17.6%

O=c1[nH]cc(COCC(O)CO)c(=O)[nH]1 (configuration not stated)
inactive: [1] -27% | [2] -10.7% | [3] -43.9% | [4] 3.95% | [5] -29.9% | [6] -23.7%

O=C(Nc1ccc(CCc2ccc(NC(=O)C34CC5CC(CC(C5)C3)C4)cc2)cc1)C12CC3CC(CC(C3)C1)C2
inactive: [1] -9.65% | [2] -6.55% | [3] 13.8% | [4] -0.45% | [5] -0.25% | [6] 2.55%

CCOC(=O)COc1ccc(Cl)cc1C
inactive: [1] 11.7% | [2] -4.7% | [3] -2.4% | [4] 4.45% | [5] 6.8% | [6] -17.2%

CN(C)N=Nc1c(F)cccc1F
inactive: [1] -5.85% | [2] -13.8% | [3] -28.6% | [4] 20.4% | [5] 8.9% | [6] 0.65%

O=c1c(O)c(-c2cccnc2)oc2ccc(Cl)cc12
inactive: [1] -2.1% | [2] 17.8% | [3] 12.8% | [4] 21.6% | [5] 16.7% | [6] 0.4%

COC(=O)c1c(C)cc(C)c(C(C)=O)c1O
inactive: [1] -16.9% | [2] -14.8% | [3] 0% | [4] -18.7% | [5] 0.75% | [6] -16.1%

CC(C)Oc1cc2c(cc1O)CC[C@@H]1[C@@H]2CC[C@]2(C)[C@@H](O)CC[C@@H]12
inactive: [1] 45.9% | [2] 8.2% | [3] 63.7% | [4] 33% | [5] 56.9% | [6] 44.1%

Cc1cnc2[nH]c(-c3ccc(Cl)cc3)cc(=O)c2c1
inactive: [1] -5.65% | [2] -21.6% | [3] -31.9% | [4] -31.4% | [5] -32% | [6] -52.1%

c1ccc(CCN(CCc2ccccn2)CCc2ccccn2)nc1
inactive: [1] -5.85% | [2] -13.6% | [3] 0.35% | [4] 0.3% | [5] 3% | [6] 18%

Clc1ccc(C(=C=C(c2ccccc2)c2ccccc2)c2ccc(Cl)cc2)cc1
inactive: [1] 33.7% | [2] 13.8% | [3] -4.4% | [4] 20.7% | [5] 5.55% | [6] 25.9%

COc1ccc(CCc2ccc(Cl)cc2)cc1
inactive: [1] 6.35% | [2] 6.3% | [3] -5.9% | [4] 15.5% | [5] -17.6% | [6] -4.5%

O=C1C2=C(Nc3cc(Cl)ccc3N2)OC1c1ccc(C2OC3=C(Nc4ccc(Cl)cc4N3)C2=O)cc1 (configuration not stated)
inactive: [1] -20.1% | [2] 11.2% | [3] -7.05% | [4] -33.5% | [5] -7.3% | [6] 17.8%

COc1ccn(C2OC(=O)C(C)(C)C2=O)c(=O)n1 (configuration not stated)
inactive: [1] -0.4% | [2] -15.4% | [3] 0.55% | [4] -1.2% | [5] -9.4% | [6] -12.6%

COCCNc1cncc(C(N)=O)c1
inactive: [1] 15% | [2] 6.9% | [3] 9.15% | [4] -19.2% | [5] 2.45% | [6] 10.9%

Cc1cccnc1NC=O
inactive: [1] -10.7% | [2] -12.2% | [3] -4.8% | [4] -17.6% | [5] -24.7% | [6] -9.7%

COc1cc(CCCCC(=O)O)cc(Br)c1OC
inactive: [1] -17.7% | [2] -1.95% | [3] 4.9% | [4] -33.7% | [5] 29.8% | [6] -3.85%

CC1c2ccccc2-c2ccccc21
inactive: [1] 10.2% | [2] -4.9% | [3] 7.25% | [4] -3.15% | [5] -1% | [6] 20.4%

O=[N+]([O-])c1ccc(O)c(C=NCCCN=Cc2cc([N+](=O)[O-])ccc2O)c1
inactive: [1] 0.7% | [2] 7.95% | [3] -5% | [4] -6.95% | [5] 9% | [6] -11.3%

CCCN(N)CCC
inactive: [1] -8.15% | [2] -16.6% | [3] -7.8% | [4] -45.2% | [5] 0.25% | [6] -1.6%

O=C1NC(=O)C(c2ccc3c(c2)OCO3)N1 (configuration not stated)
inactive: [1] -3.25% | [2] -10.6% | [3] -6% | [4] -30.9% | [5] -23.3% | [6] 7.05%

COC1CCC(C2=NC3CCCCC3SC2)CC1 (configuration not stated)
inactive: [1] 13.6% | [2] 18.8% | [3] 21.5% | [4] -10.6% | [5] 54.8% | [6] 31.7%

C=CCN(CC=C)C(=S)NC(=O)c1ccccc1
inactive: [1] 17.8% | [2] 27.8% | [3] 53.2% | [4] 16.9% | [5] 28.3% | [6] 2.25%

O=[N+]([O-])c1ccc(N/N=C/CCCCl)c([N+](=O)[O-])c1
inactive: [1] 6.6% | [2] -17.3% | [3] 13.2% | [4] 12.4% | [5] 11.1% | [6] 9.05%

N#CCCCOc1ccccc1
inactive: [1] -14.2% | [2] -13.6% | [3] 16.4% | [4] -6.7% | [5] -2.05% | [6] 5.4%

O=[N+]([O-])c1ccc(SC2=NCCCN2C2CCCCC2)c(Cl)c1
inactive: [1] -0.1% | [2] -13.9% | [3] 12.8% | [4] 13.8% | [5] 12.6% | [6] -9%

C=C1CN(C2=NCCO2)C1
inactive: [1] -17.6% | [2] -39.6% | [3] -5.65% | [4] -12.9% | [5] -13.6% | [6] 4.05%

CCC12OC3(CC)C4C(=O)OC1C1(CC)OC4(CC)C3C(=O)OC21
inactive: [1] -13.7% | [2] -5.6% | [3] 4.85% | [4] -5.75% | [5] 0.8% | [6] 13.3%

CCCCCC(C/C=N/N(C)C)C(O)(C(F)(F)F)C(F)(F)F (configuration not stated)
active: [6] 73.2%
inactive: [1] 1.35% | [2] 2.1% | [3] -5.15% | [4] -5.15% | [5] 15.4%

OCCCCN(CCO)CCCCO
inactive: [1] -2.75% | [2] -7.25% | [3] -1.5% | [4] -12.4% | [5] 13.9% | [6] -3.5%

CCCCn1cccc1
inactive: [1] 33.2% | [2] 10.2% | [3] 9.3% | [4] 15% | [5] 26.8% | [6] 26.4%

CCOC(=O)CN=NNc1ccc([N+](=O)[O-])cc1
inactive: [1] 10.3% | [2] 8.85% | [3] -3.5% | [4] -42.2% | [5] 21.1% | [6] 7.7%
